# VACV Venus inh: qHTS for Stage-Specific Inhibitors of Vaccinia Orthopoxvirus: Venus Reporter Primary qHTS; AID 720580, 2013; Potency, µM (doses to about 36.5 µM), for the others: at the top dose activity change, negative = inhibition, usual class: inhibitors; hit rate 0.46% among 330,000; Vaccinia virus Venus reporter expression, fluorescence; calls by dose curve; tested in A549 cells; note: potency is the fitted concentration of half-maximal effect; nearly all actives have a fitted effect of over 30% in size
# HCV inh: qHTS Assay for Inhibitors of Hepatitis C Virus (HCV); Potency, µM (highest dose often 41.8 µM), without a hit: top-dose activity change, negative = inhibition, most hits filed as inhibitors; Huh7.5.1 HCVcc-Cre infection, luciferase reporter, 44 h; hit rate 3.4% among 340,000; AID 651820, 2012; active = well fitted inhibition curve with a large enough effect; inconclusive = small, poorly fitted or top-dose-only effect, or another doubt; inactive = no such curve, though single readings can be large or run the other way; note: potency is the fitted concentration of half-maximal effect
#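 Reporter virus HCVcc-Cre (~0.5 moi) infects cells exposed to compound; seeding density 1,000 cells/well with 4 h settling beforehand. Luminescence, 15 sec read, taken 44 h post-infection following a 15 min RT substrate incubation.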
# Vaccinia mCherry: qHTS for Stage-Specific Inhibitors of Vaccinia Orthopoxvirus: mCherry Reporter Primary qHTS; Potency, µM (titrated, usually from 36.5 µM), inactives show top-dose activity change, negative = inhibition, most hits filed as inhibitors; hit rate 0.63% among 310,000; Vaccinia virus mCherry reporter infection, fluorescence; AID 720579, 2013; calls by dose curve; tested in A549 cells; note: potency is the fitted concentration of half-maximal effect; nearly all actives have a fitted effect of over 35% in size
# HCMV antiviral: qHTS Assay for inhibitors of the human cytomegalovirus (HCMV). hit rate 4.5% among 410,000. activity change, negative = inhibition, % at 57.5 µM. AID 1259415, 2018. HFF cells, HCMV-luciferase reporter, 72 h; hits give low values; in the data active = activity change below about -60%; inconclusive = no clear call, values can overlap the other calls; inactive = above about -39%
#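 Luciferase read-out from HCMV-luciferase-infected HFFs (MOI 1 PFU/cell) 72 h post infection at 37C; compounds added after 16 h cell attachment; activity normalized between buffer-only basal and Salinomycin (10uM) inhibitor controls.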
# FMDV inh: High Throughput Screening for Foot and Mouth Disease Virus Antivirals | hit rate 1.2% among 410,000 | FMDV antiviral cell-based qHTS | AID 1159524, 2015 | Potency, µM (titrated, usually from 57.9 µM), for inactives: at the highest dose activity change, negative = inhibition, most hits filed as inhibitors; calls by dose curve; tested in HEK293T cells; note: read-out not given here; potency is the fitted concentration of half-maximal effect; nearly all actives have a fitted effect of over 45% in size
# The depositor's hits bear a star; i = inactive; ? = inconclusive; · = not tested or not shown; [ ] = remark or other dose. An excerpt weighted towards active compounds, which were near 7.3% of everything screened. % is set by controls: 0 for no effect and ±100 for the full control effect.
SMILES,VACV Venus inh,HCV inh,Vaccinia mCherry,HCMV antiviral,FMDV inh
Cc1nn2c(NCc3ccccn3)cc(C(C)(C)C)nc2c1-c1ccccc1,·,2.5µM*,·,-97*,?
CC1CCN(C(=O)N2c3ccccc3Sc3ccccc32)CC1,-5%,3%,·,-40,?
COc1ccccc1CCNC(=O)C(C)Sc1nc(-c2ccccc2)cc(C(F)(F)F)n1 (configuration not stated),-9%,·,-17%,-23,0%
COc1ccc(Cl)cc1NC(=O)CN(C)C(C)C(=O)NCC1CCCCC1 (configuration not stated),·,-24%,·,-31,-22%
Brc1ccc(-c2ccc(CNCCSc3nnnn3-c3ccccc3)o2)cc1,-4%,·,-3%,20,0%
COC(=O)[C@]12CCCCC=C1N(CCc1ccc(OC)c(OC)c1)C(=O)[C@H](CC(=O)NCCc1ccccc1OC)C2,-19%,·,-16%,8,-10%
CC(C)c1ccc(OCCCN2CCC(C(O)(c3ccccc3)c3ccccc3)CC2)cc1,·,·,·,-99*,·
Nc1nn2c(-c3ccccc3)cc(=O)[nH]c2c1N=Nc1ccc(Br)cc1,?,4%,16µM*,9,-3%
COc1ccc(NC(=O)C(Cc2ccccc2)NS(=O)(=O)c2ccc3c(c2)CCN3C(C)=O)cc1 (configuration not stated),3%,·,-13%,-11,-5%
O=C(c1cc2sccc2n1Cc1ccccc1)N1CCN(c2nc3ccccc3s2)CC1,?,4.5µM*,?,?,?
O=C(Nc1ccccc1Cl)c1ccc(F)c(S(=O)(=O)NCc2ccc(Cl)c(Cl)c2)c1,-23%,·,-19%,-32,-8%
CCOc1ccc(NC(=O)C(C)n2c(=O)cc(C)c3c(C)nn(-c4ccccc4)c32)cc1 (configuration not stated),-8%,·,-12%,2,11%
Cc1c(C(=O)N(C)Cc2cccc3ncccc23)cnn1-c1nccc(-c2ccccc2F)n1,-14%,·,i,·,-10%
Cc1nc(N2CCCCC2)c2c(-c3cccs3)csc2n1,-9%,6%,-17%,21,?
Cc1ccc(NC(=O)/C=C\C(=O)N(c2ccc(C(C)C)cc2)C(C(=O)NCc2ccco2)c2ccc(F)cc2)cc1 (configuration not stated),?,·,?,-82*,-28%
Cc1ccc(NC(=O)NCc2c(-n3cccc3)sc3c2CCCC3)c(Cl)c1,-21%,·,-16%,-21,1%
COc1ccc2c(c1)C(C)=CC(C)(C)N2S(=O)(=O)c1ccc(Br)cc1,-13%,?,-5%,-80*,-17%
CCOc1ccc2nc(NC(=O)CSc3nc4c(c(=O)n(C)c(=O)n4C)n3C(C)C)sc2c1,-3%,?,-4%,-1,22µM*
CC(C)c1ccc(NC(=O)N[C@H]2CC[C@@]34CCCN3C(=O)CCC[C@H]4C2Cc2ccccc2)cc1 (some centres not stated),·,·,·,9,·
CCCOC(=O)c1c(C)oc2c1cc(NS(=O)(=O)c1ccc(OCC)cc1)c1ccccc12,?,·,?,-96*,7%
Cc1nnc(SCc2nnc(-c3cccs3)o2)n1Cc1ccccc1,-8%,7%,i,-7,-10%
Cc1ccsc1C(=O)Nc1cc(Cl)ccc1-n1cncn1,-12%,7.1µM*,i,52,34%
CCOC(=O)c1ccc(N2C(=O)c3n[nH]c(-c4ccco4)c3C2c2cccc([N+](=O)[O-])c2)cc1 (configuration not stated),?,11µM*,?,70,35µM*
CCc1ccc(CNCc2ccc(OCC(O)CN(C)Cc3ccccc3)cc2)nc1 (configuration not stated),-12%,11µM*,?,0,-23%
CCn1c(C)nc2cc(C(=O)N/N=C(\C)c3ccccc3O)ccc21,?,10µM*,?,4,36%
CCOC(=O)c1cc(C)n(-c2ccccc2)c1C,1%[7.34 µM],-11%,0%[7.34 µM],-77*,44%
CCc1ccc(-c2cn3c(n2)sc2cc(C(=O)NCCC4=CCCCC4)ccc23)cc1,?,·,?,·,15%

# High-throughput results (PubChem)
